Shiga inhibitor: A qHTS for Small Molecule Inhibitors of Shiga Toxin | AID 2315, 2010 | Vero cells, Shiga toxin protein synthesis inhibition reporter | inhibition, % at 38.7 µM | hit rate 9.2% among 290,000; in the data active = inhibition mostly above about 28%, no sharp cut-off; inactive = mostly below about 43%
AmpC inh no detg: qHTS Inhibitors of AmpC Beta-Lactamase (assay without detergent); AID 485341, 2010; Potency, µM (doses to about 57.1 µM), most hits filed as inhibitors; AmpC nitrocefin hydrolysis, absorbance 480 nm, 0.0001% Triton; hit rate 0.52% among 330,000; also: nearly all actives have a fitted effect of over 20% in size
Target sequence (P00811 whole entry, looked up): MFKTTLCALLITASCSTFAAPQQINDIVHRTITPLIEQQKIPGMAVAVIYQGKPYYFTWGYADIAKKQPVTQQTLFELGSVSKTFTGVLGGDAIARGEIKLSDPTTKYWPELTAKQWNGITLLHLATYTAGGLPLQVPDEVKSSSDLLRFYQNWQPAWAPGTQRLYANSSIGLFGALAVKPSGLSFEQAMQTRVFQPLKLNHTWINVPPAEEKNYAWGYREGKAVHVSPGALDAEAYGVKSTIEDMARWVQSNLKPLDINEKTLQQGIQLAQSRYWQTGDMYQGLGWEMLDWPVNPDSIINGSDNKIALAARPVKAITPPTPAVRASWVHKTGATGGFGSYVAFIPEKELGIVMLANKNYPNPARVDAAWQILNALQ
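AmpC (5.3 nM in the dispensed reagent) in 20 mM phosphate pH 7.0 with 0.01% (detergent screen) or 0.0001% Triton X-100 was preincubated with compounds for 15 min at room temperature. Nitrocefin was then added from an 800 uM solution, and hydrolysis was followed at 480 nm.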
AMA1-RON2 inh: qHTS for Inhibitors of AMA1-RON; Towards Development of Antimalarial Drug Lead: Primary Screen; Potency, µM (series often up to 58.2 µM), actives largely listed as inhibitors; hit rate 0.2% among 360,000; AlphaScreen AMA1-biotinylated RON2 peptide binding; also: nearly all actives have a fitted effect of over 45% in size
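AMA1 (3D7) with his tag at 25 nM final met compounds first, then biotinylated RON2 peptide at 25 nM; detection used donor plus acceptor beads, 10 µg/mL apiece, read by AlphaScreen after 30 min at room temperature.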
Cycloheximide cs: Cycloheximide Counterscreen for Small Molecule Inhibitors of Shiga Toxin | max response, % | cell reporter, cycloheximide protein synthesis inhibition counterscreen | hit rate 12% among 300,000; in the data active = max response mostly above about 13%, no sharp cut-off; inactive = mostly below about 14%; also: read at 38.3 µM for the half of the compounds with a filed dose
AmpC detergent: qHTS Inhibitors of AmpC Beta-Lactamase (assay with detergent). Potency, µM (doses to about 114 µM), most hits filed as inhibitors. P00811. AmpC hydrolysis of nitrocefin, absorbance 480 nm, 0.01% Triton. hit rate 0.041% among 370,000; also: nearly all actives have a fitted effect of over 25% in size
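AmpC (5.3 nM in the dispensed reagent) in 20 mM phosphate pH 7.0 with 0.01% (detergent screen) or 0.0001% Triton X-100 was preincubated with compounds for 15 min at room temperature. Nitrocefin was then added from an 800 uM solution, and hydrolysis was followed at 480 nm.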
SARS PLpro yeast: qHTS of Yeast-based Assay for SARS-CoV PLP; Potency, µM (top dose mostly 32.9 µM), most hits filed as activators; hit rate 0.19% among 330,000; S. cerevisiae expressing SARS-CoV PLpro, growth rescue; calls by dose curve; also: nearly all actives have a fitted effect of over 55% in size
A number is an active result; . = inactive; ? = inconclusive; / = no result given; [ ] = remark or other dose. Shown is part of a subset that was picked to be rich in hits. Unless noted, calls follow the shape of the dose curve; as a rule, active = well fitted curve in the direction sought with a large enough effect; inconclusive = small, poorly fitted or top-dose-only effect, or another doubt; inactive = no such curve, though single readings can be large; an effect the other way counts as inactive or inconclusive.

SMILES | Shiga inhibitor | AmpC inh no detg | AMA1-RON2 inh | Cycloheximide cs | AmpC detergent | SARS PLpro yeast
Cc1ccc(N=Nc2c(C)[nH]n(C(N)=S)c2=O)cc1C | 157.6 | . | . | 26.0 | . | .
O=C(Nc1ccc(-c2nc3cccnc3s2)cc1)c1ccc(Br)o1 | 53 | . | . | 47 | . | .
O=C(CN1CCN(c2ccccc2F)CC1)N1CCc2ccccc21 | . | . | . | 14 | . | .
Cc1ccc(S(=O)(=O)CC(=O)Nc2nc(-c3ccccc3)cs2)cc1 | . | . | . | . | . | .
CC(=O)c1ccc(NC(=S)NNC(=O)c2ccncc2)cc1 | . | . | .[11.6 µM] | 16 | . | .
CCSc1ccccc1C(=O)Nc1cccc(OC)c1 | . | . | . | 14.9 | . | .
Cn1ccnc1SCC(=O)c1cccc(C(F)(F)F)c1 | 71.8 | . | . | 25.9 | . | .
CSc1ccc(NC(=O)Nc2cc(C)ccn2)cc1 | 171 | . | . | 55 | ? | .
O=C(Nc1ccc2c(c1)OCCO2)c1ccccc1F | 50 | . | . | 47 | . | .
CC(=O)Oc1ccc(C(=O)Nc2cccc(-c3nnc(-c4ccco4)o3)c2)cc1 | . | . | . | . | ? | .
COc1ccccc1C(=O)Oc1ccc(C(c2c(C)[nH][nH]c2=O)c2c(C)[nH][nH]c2=O)cc1 | / | / | / | / | . | /
O=C(O)C(=Cc1ccccc1Cl)c1ccccc1 | / | / | . | / | / | /
N#C/C(C(=O)Oc1ccccc1)=C1\C=CC=CN1 | 60 | . | . | 44 | . | .
CCCOc1ccc(N2C(=O)CC(N(Cc3ccc(S(N)(=O)=O)cc3)C(=O)CC)C2=O)cc1 (stereo not given) | . | . | . | . | . | .
O=C(CNS(=O)(=O)c1c(Cl)cccc1Cl)OCc1csc(-c2ccccc2)n1 | . | . | .[2.32 µM] | 18.4 | ? | .
CCC(=O)Nc1ccc2oc(-c3ccccc3Br)nc2c1 | 122 | . | . | 49 | . | .
COc1cc(C)c(NC(=O)C2CCN(S(=O)(=O)c3cccs3)CC2)cc1OC | / | . | . | / | . | .
O=C(NCCN1CCOCC1)c1cccn2c(=O)c3c4c(sc3nc12)CCCC4 | . | . | / | . | . | .
CC(=O)c1sc(NC(=O)c2cc(=O)c3ccccc3o2)nc1C | 60 | . | . | 36 | . | .
COc1ccc(N(CC(=O)Nc2ccc3c(c2)OCCO3)S(C)(=O)=O)c(OC)c1 | 76.0 | . | . | 34.0 | ? | .
O=C(CSc1nnc(NC2CCCCC2)s1)Nc1ccc(N2CCOCC2)cc1 | 41.4 | . | . | 21.1 | . | .
Cc1cc(F)ccc1NC(=O)CN(C)S(=O)(=O)c1ccc(C(=O)N2CCOCC2)s1 | / | / | / | / | . | /
O=C(NCC(=O)N1CCN(c2ccccc2)CC1)c1cccs1 | . | . | . | 22 | . | .
CCC(O)(CC)C(=O)N=Nc1c(O)[nH]c2ccccc12 | . | . | . | . | . | .
CCc1ccc(NC(=O)c2ccc3nc(N)sc3c2)cc1 | 68 | . | . | 62 | . | .
SMILES | Shiga inhibitor | AmpC inh no detg | AMA1-RON2 inh | Cycloheximide cs | AmpC detergent | SARS PLpro yeast
CC1=NN(c2ccc(Cl)c(C(=O)O)c2)C(=O)C1 | . | . | . | . | . | .
CN(CC(=O)Nc1ccc(Cl)c(Cl)c1)C(=O)/C=C/c1ccc(F)cc1 | . | . | . | . | . | .
Cc1ccc(CN2C(=O)C(CC(C)C)Nc3ncnc(N4CCN(c5ccccn5)CC4)c32)cc1 (stereo not given) | / | . | . | / | . | .
Cc1ccc(/C=N/NC(=O)c2cccc(NC(=O)c3ccccc3C)c2)o1 | . | ? | . | . | . | .
O=C(Nc1ccccc1N1CCN(C(=O)c2ccc(Cl)cc2)CC1)c1cccc([N+](=O)[O-])c1 | . | . | . | . | . | .
COc1ccc(NC(=S)Nc2ncccc2C)c(OC)c1 | . | . | . | 62.8 | . | .
C[C@@H]1CN([C@H](C)CO)C(=O)c2cc(-c3ccccc3)cnc2O[C@@H]1CN(C)C(=O)C1CCOCC1 | / | / | . | / | / | /
COc1ccc(NC(=O)c2ccc(NC(=O)C(C)C)cc2)c([N+](=O)[O-])c1 | . | . | . | . | . | .
COC(=O)CCn1nnc(-c2ccc(C(C)C)cc2)n1 | . | . | . | . | . | .
O=[N+]([O-])c1cccc(NC(=S)N2CCc3ccccc3C2)c1 | 79 | . | . | 59 | . | .
C/C(=N\NC(=O)c1ccc(CN2CCOCC2)cc1)c1ccc(NC(=O)c2ccccc2)cc1 | 63 | . | . | 41 | . | .
Cc1ccc(NC(=S)Nc2ccc3cn[nH]c3c2)c(C)c1 | . | . | . | . | . | .
CCCCc1ccc(NC(=O)OC)cc1 | 45.7 | . | . | . | . | .
COc1ccc(CC(=O)Nc2ccc(-c3nnc(-c4ccccc4)o3)cc2)cc1OC | . | . | . | 15 | . | .
CCc1sc(C(=O)NCc2ccco2)cc1Br | / | . | . | 18.7 | . | .
CC(C)[C@H](N)C(=O)NC[C@H]1CC[C@H](C(=O)N[C@@H](Cc2ccccc2)C(=O)O)CC1 | . | . | . | . | . | .
O=C(NCc1csc(-c2ccccc2)n1)c1ccco1 | 60 | . | . | 27 | . | .
Cc1ccc(-c2cc(C(=O)NCc3cnn(C)c3C)c3ccccc3n2)cc1C | / | / | / | / | . | /
C/C(=N/NC(=O)c1ccco1)c1ccc(NC(=O)c2ccc(F)cc2)cc1 | 58 | . | . | 90 | . | .
CCCCN(CC)C(=O)c1cc2c(=O)n3cccc(C)c3nc2s1 | . | . | . | . | . | .
O=C1C(=O)N(c2nccs2)C(c2ccccc2F)/C1=C(\O)c1ccc2c(c1)OCCO2 (stereo not given) | . | . | . | 31.7 | . | .
Oc1ccc(/C=N/Nc2ccc(C(F)(F)F)cn2)c(O)c1 | 56 | . | / | 52 | . | .
COc1ccc(C2c3[nH]c4ccccc4c3CCN2C(=O)Cc2nonc2C)c(F)c1 (stereo not given) | 108.9 | . | . | 37.0 | . | .
COc1ccc(N/N=C(/N=Nc2nc(C)cc(=O)[nH]2)c2ccccc2)cc1 | 90.8 | . | . | 61.8 | . | ?
COc1cccc(/C=N\NC(=O)c2ccc(Cn3cc(Br)c([N+](=O)[O-])n3)o2)c1O | 56 | . | . | 44 | . | .
SMILES | Shiga inhibitor | AmpC inh no detg | AMA1-RON2 inh | Cycloheximide cs | AmpC detergent | SARS PLpro yeast
O=C(NC(=S)NCc1cccnc1)c1ccccc1[N+](=O)[O-] | . | . | . | . | . | .
O=c1/c(=C/c2ccc(O)cc2)sc2n1CCCN=2 | 104 | . | . | . | . | ?
CC1Cc2ccccc2N1C(=O)c1ccnc(C(C)(C)C)c1 (stereo not given) | . | . | . | . | . | .
O=c1[nH]c(/C=C/c2ccccc2Cl)nc2ccccc12 | 106 | . | . | 40 | ? | .
CSc1ncc(CN2CCCC(C(=O)c3cccc(Cl)c3)C2)cn1 (stereo not given) | . | . | . | . | . | .
S=c1sc2c(N3CCOCC3)ncnc2n1-c1ccccc1 | . | . | . | . | . | .
COc1ccc(C2/C(=C(/O)c3ccc4c(c3)CC(C)O4)C(=O)C(=O)N2CCCN2CCOCC2)cc1 (stereo not given) | . | . | . | 18.6 | . | .
Cc1nc(NCCc2ccccc2)sc1C(=O)N(C)C | 58 | . | . | 37 | . | .
COc1ccccc1N/N=C(\C#N)C(=N)N1CCOCC1 | . | . | . | . | . | .
Cc1ccc2nc(-c3ccc(NC(=O)COC(=O)c4ccc(Br)o4)cc3)sc2c1 | 81 | . | . | 27 | . | .

Bioassay records as filed in PubChem.
